# Among all 48,000 compounds or so, about 13,000 (27%) showed an effect of 50% or more. The list shows a part of the results.
# System: Wolbachia pipientis
# Test: Anti-Wolbachia Cell-Based Screen
# Type: functional
# Set-up: scale not given: in the data most compounds retested in dose-response had high values
# Details: 5 µM
row,Structure (SMILES),Percent Effect [%]
1,CC(NC(=O)N1CCC(OCc2ccccc2)CC1)c1nncn1C (stereo not given),-3.035
2,CCOCCN1CCCC(c2cc(C(N)=O)[nH]n2)C1 (stereo not given),-3.243
3,Cc1ncsc1CN1C[C@@H]2CN(S(C)(=O)=O)CCO[C@@H]2C1,-34.03
4,Cc1cccc(Nc2c(C#N)c(=O)n(C)c(=O)n2C)c1,-3.383
5,CCN(Cc1c(C)nn(C)c1C)C(=O)C1COc2ccccc2C1 (stereo not given),-5.134
6,Cc1cccnc1NC(=O)C1CCN(C(=O)C(C)C)CC1,-2.993
7,COc1ccccc1CN(CCCn1ccnc1)CC1CCOC1.O=C(O)CC(O)(CC(=O)O)C(=O)O (stereo not given),173.3
8,Cc1cnn(C2CCCN(C(=O)c3ccnc(-n4ccnc4)c3)C2)c1 (stereo not given),5.29
9,Cc1cc(CC(C)NC(=O)c2cccc(CC3CCNCC3)c2)[nH]n1 (stereo not given),-1.026
10,Cc1ccccc1CCC1CCCN(Cc2c(C)[nH]c(=O)[nH]c2=O)C1 (stereo not given),11.3
11,CC(CCN1CCCn2nc(CNS(C)(=O)=O)cc2C1)c1ccccc1 (stereo not given),111.7
12,O=C1CCCN1CCCC(=O)N1CCCCC1c1ccc(F)cc1 (stereo not given),-8.614
13,O=c1[nH]c2ccccc2c(=O)n1Cc1nnnn1C1CC1,-11.16
14,CCn1nc(CC(C)C)cc1C(=O)N1CCCC(C#N)C1 (stereo not given),-3.007
15,O=c1c(-c2ccnc(NC3CCCCC3)n2)cnc2sc(Cl)cn12,123.9
16,Cc1ccoc1C(=O)N1CC[C@@H]2CN(C3CCOCC3)CCO[C@@H]2C1.O=C(O)C(F)(F)F,107.8
17,N#CCC(=O)NCc1nnc2n1CCN(Cc1cccs1)C2,6.584
18,CC(C(=O)NCc1ccc(N2CCCCC2)nc1)n1cncn1 (stereo not given),91.32
19,Cc1cc(C2CCCN2C(=O)COc2ccc(CC#N)cc2)on1 (stereo not given),-5.28
20,Cc1cc(NCCNS(=O)(=O)c2cccc(Cl)c2)nc(C)n1,15.59
21,CCN1CC(CN(C)c2cc(C)nc(N)n2)Oc2ccccc21 (stereo not given),10.5
22,COc1ccc([C@@H](C)n2ccnc2-c2cc3n(n2)CCCNC3)cc1,-13.97
23,COCCc1noc(Cn2ccc3ccccc3c2=O)n1,-26.03
24,Cc1cc(Cl)ccc1S(=O)(=O)NCC(C)N1CCN(C)CC1 (stereo not given),0.8605
25,C1CC(CN2C[C@@H]3C[C@@H](c4nnc(C5CC5)o4)O[C@@H]3C2)CCO1,101.2

row,Structure (SMILES),Percent Effect [%]
1,Cc1c[nH]nc1C1CN(Cc2cnn(-c3ccccc3C(=O)O)c2)C1,143.7
2,Cc1[nH]c(=O)[nH]c(=O)c1CN1CCCC(CCc2ccccc2F)C1 (stereo not given),3.318
3,Cn1ncc(N2CCC(CNC3CC(C)(C)CC(C)(C)C3)C2)cc1=O (stereo not given),8.981
4,CC(C)CNC1(Cc2cc(-c3ccccc3)on2)COC1,-15.39
5,O=C1c2cnc(N3CCOCC3)nc2CN1c1ccc2c(c1)OCO2,-5.261
6,CC(NC(=O)OC(C)(C)C)c1nnc(S(=O)(=O)Cc2ccccc2Cl)o1 (stereo not given),135.1
7,O=C(CSc1ccncc1)N1CCC2(CC1)c1ccccc1CC2O (stereo not given),-6.227
8,Cc1ccc(N2CCc3ncc(CNc4ccccn4)n3CC2)nn1,114.5
9,CC(C)c1nc(C2CCCN(C(=O)CN(C)S(C)(=O)=O)C2)no1 (stereo not given),-21.51
10,OCC1(CNC2CCc3cc4c(cc32)OCCO4)CC1 (stereo not given),-8.17
11,CN1CCN(Cc2cccnc2)C(=O)C12CCN(C1CCOC1)CC2.O=C(O)C(F)(F)F.O=C(O)C(F)(F)F.O=C(O)C(F)(F)F (stereo not given),20.83
12,c1nc2c(c(N3CCCC(Cn4cncn4)C3)n1)CCC2 (stereo not given),-15.31
13,c1ccc(Cn2cc(CNC3CCc4ncnn4C3)cn2)cc1 (stereo not given),1.382
14,COc1ccc(N2CCN(Cc3nc(CSC)no3)C(C)C2=O)cc1 (stereo not given),106.8
15,Cc1cccc(CN2CCc3ncnc(Oc4cccnc4)c3CC2)n1,126.9
16,O=C(O)C(F)(F)F.O=S(=O)(C1CC1)N1CCC2(CC1)CC(Oc1cccnc1)CO2 (stereo not given),3.761
17,CN(Cc1ccccc1)c1ncccc1CNC(=O)c1ccnn1C,-0.05459
18,Cc1cnccc1CN(C)C1CCN(c2ncnc3[nH]cnc23)CC1,-3.937
19,Cc1nc(-c2cncnc2C2CCCNC2)no1.Cl.Cl (stereo not given),112.4
20,Cc1cc2occ(CC(=O)N3CCC(O)(CN(C)C)C3)c2cc1Cl (stereo not given),-55.74
21,COc1cccc(-c2cc(NCCN(C)C)nc3[nH]ccc23)n1,-69.14
22,CC(O)CN1CCC(CNCc2ccccc2OC(F)(F)F)CC1 (stereo not given),-2.479
23,CCC1CN(CC(=O)NC(C)C)CCO1 (stereo not given),-17.56
24,CC(C)(C(=O)NCC1CC1)c1ccccc1F,-12.8
25,COc1ccc2c(c1)OCC(Cc1cc(N3CCCC3)cnn1)C2 (stereo not given),-5.296

row,Structure (SMILES),Percent Effect [%]
1,Nc1cc2c(nn1)CCN(C(=O)CCc1ccc3c(c1)OCO3)C2,-16.52
2,CCN(CC)S(=O)(=O)N1CCc2nc(C3CCNCC3)ncc2C1.Cl,116.7
3,Cc1ccc(CN2CCC3(CC2)CCN(C(=O)c2cccnc2)C3)o1.O=C(O)C(F)(F)F,93.46
4,CN(C)c1cc(CNC(=O)c2n[nH]c(=O)c3ccccc23)ccn1,128.9
5,COc1c(CNCc2ccc(CN(C)C)cc2)c(C(C)C)nn1C,-2.323
6,CN(Cc1noc(C2CC2)n1)C1CCN(CC(=O)N2CCOCC2)C1 (stereo not given),87.19
7,Nc1ncccc1C(=O)NCc1cccc(Cl)c1,135.3
8,Cc1ccc(C(=O)NCC(O)c2ccc(F)c(F)c2)c(=O)[nH]1 (stereo not given),-52.3
9,Cc1cc(C)n(CC2CN(Cc3nc(-c4ccoc4)no3)CCO2)n1 (stereo not given),9.322
10,CC(C)[C@@H]1CN(C(=O)CCc2ccc(F)cc2)C[C@H]1C(=O)O,-26.1
11,Cc1cc(NC(=O)N(C)C2CCCN(c3ccccc3)C2=O)n(C)n1 (stereo not given),12.64
12,Cn1cc2c(n1)C(CNC1CCOCC1)OCC2.O=C(O)C(F)(F)F (stereo not given),-8.385
13,COc1ccc(O[C@H]2COCCN(Cc3c[nH]c4ccccc34)C2)cc1,17.89
14,Cc1ccc(CNCC2Cn3nncc3CO2)o1 (stereo not given),84.72
15,Clc1cccnc1N1CCC(C2CCN(Cc3cccnc3)CC2)C1 (stereo not given),-0.1569
16,C[C@@H]1CN(C2CCN(Cc3cnc(-c4cccs4)nc3)CC2)C[C@H](C)O1,-8.003
17,Cc1cc(C2CCC2)nc(N(C)Cc2cnccn2)n1,-5.292
18,Cc1noc(C)c1S(=O)(=O)N1CCC(Oc2ccccn2)CC1,2.267
19,CC(=O)NCCNC(=O)c1sc(-c2ccc(C)cc2C)nc1C,-3.584
20,CCn1c(C)nnc1CN(C)C1CCN(Cc2ccccn2)C1 (stereo not given),15.92
21,O=C(CC1CCN(c2ncnc3ccccc23)CC1)N1CCCC1,-18.62
22,Cn1nnnc1SCc1cc2c(cc1Cl)OCO2,119.1
23,Cc1c(C(=O)N2CCC3(CCC(=O)N(CCN(C)C)C3)CC2)ccn1C,2.177
24,CN1CCC[C@H]1c1nc(-c2cncnc2N)no1,-19.35
25,CC(C(=O)NC(C)(C)C)N1CCC(C(=O)Nc2cnccn2)CC1 (stereo not given),-9.659

row,Structure (SMILES),Percent Effect [%]
1,CC(C)(C)c1ccc(C2(C(=O)NCCS(C)(=O)=O)CC2)cc1,2.157
2,Cn1cc(CN(C(=O)C2COc3ccccc3C2)C2CC2)cn1 (stereo not given),-27.95
3,CCN1C(=O)C2(CCOCC2)c2cc(NC(=O)c3cnccn3)ccc21,-0.09306
4,COCCNC(=O)C1CN(Cc2csc(C)n2)Cc2ccnn2C1.O=C(O)C(F)(F)F (stereo not given),0
5,Cc1nn(C)c(C)c1C1CCCN1Cc1nc(-c2ccco2)no1 (stereo not given),17.11
6,COc1cc(C(=O)NCC2CCCN(Cc3ccco3)C2)ccn1 (stereo not given),2.476
7,CN(C)CCNC(=O)c1cc2n(n1)CCN(C(=O)CC(C)(C)C)C2,4.361
8,COC(=O)N1CCCN(C(=O)NC2CCc3ccccc3C2)CC1 (stereo not given),-2.418
9,OC(CNCCn1cccn1)COc1ccc(Br)cc1 (stereo not given),2.37
10,Cc1cc(-c2cnc(NCc3ccncc3)nc2C(C)C)on1,155.1
11,CCc1nc(CN2CCCN(C(=O)C(C)COC)CC2)cs1 (stereo not given),7.127
12,CCCS(=O)(=O)N1C[C@@H]2CN(Cc3cccs3)CCO[C@@H]2C1.O=C(O)C(F)(F)F,8.558
13,CN(C)[C@@H]1CCN(C(=O)NC2CCCC2)[C@H]1Cc1ccncc1.O=C(O)C(F)(F)F.O=C(O)C(F)(F)F,-4.406
14,COc1ccc([C@@H]2C[C@H](NC(C)=O)C[C@H](Cc3ccccc3)O2)cn1,-17
15,CN(Cc1ccsc1)C(=O)CN1CCc2c(ncn2C)C1,-3.155
16,FC(F)(F)c1cc(NCCn2ncnn2)nc(-c2cccnc2)n1,-6.298
17,O=S(=O)(Cc1ccccc1)NCc1ccnc(O)c1,-8.436
18,Cc1nc(CN2CCCC2c2nc(C(C)C)no2)cs1 (stereo not given),-7.461
19,Cc1ccccc1CN1CCC(CNc2ncnc3c2CCNCC3)C1 (stereo not given),119.4
20,O=C(CCn1cncn1)NCC(c1ccco1)N1CCCCC1 (stereo not given),106.2
21,CC(=O)c1ccc(N2CCC(CO)(CCOc3ccccc3)CC2)nc1,-10.96
22,COc1ccc(C(C(=O)O)N(C)CCN2CCCC2)c(C)c1 (stereo not given),0.7603
23,COc1ccc(N2CCN(Cc3nc(CSC)no3)CC2=O)cc1,98.96
24,CC(CCNC(=O)N(C)CC1CCOCC1)N1CCCCC1 (stereo not given),-7.573
25,O=C(c1ccco1)N1C(CO)[C@]2(O)CC[C@H]1CC2 (stereo not given in full),85.33

# — ChEMBL document CHEMBL3988442, “University of Dundee, Small-Polar-MMV Screening Library” (2021)
